The supplement of paper PMC13380429
A number with no mark means an inactive call.

System: Vero E6 infected with SARS-CoV-2
Experiment: inhibition of SARS-CoV-2 cytopathic effect; higher = more antiviral protection, active = above 15
Details: 48 h

Compound | inhibition of SARS-CoV-2 cytopathic effect (1 nM) [%] | inhibition of SARS-CoV-2 cytopathic effect (8.33 nM) [%] | inhibition of SARS-CoV-2 cytopathic effect (100 nM) [%] | inhibition of SARS-CoV-2 cytopathic effect (833.33 nM) [%] | inhibition of SARS-CoV-2 cytopathic effect (10000 nM)
CN[C@@H]1[C@H](O)[C@H](NC)[C@H]2O[C@@]3(O)C(=O)C[C@@H](C)O[C@H]3O[C@@H]2[C@H]1O [spectinomycin] | 1.83 | 2 | 1.36 | 4.54 | 3.59%
Cc1ccc(Nc2c(F)cccc2Cl)c(CC(=O)O)c1 [lumiracoxib] | -0.15 | -0.84 | -0.33 | 0.6 | -0.38%
O=C(c1c2ccccc2cc2ccccc12)N1CCC(N2CCC[C@@H](C(=O)N3CCOCC3)C2)CC1 | -1.36 | -0.08 | -0.31 | -1.35 | -6.08%
CN(CCOc1ccc(CC2SC(=O)NC2=O)cc1)c1ccccn1 (stereo not given) [rosiglitazone] | -1.76 | -2.53 | -4.45 | -0.37 | 1.48%
CCCCc1ccc(NS(=O)(=O)c2ccc(F)cc2)cc1 | -1.42 | -2.12 | -1.58 | -3.93 | -1.95%
C[C@@H](O)[C@H]1C(=O)N2C(C(=O)O)=C(S[C@@H]3CN[C@H](CNS(N)(=O)=O)C3)[C@H](C)[C@H]12 [doripenem] | -0.14 | 0.27 | -2.53 | -0.35 | 0.46%
Cc1c(C(=O)NC2CCCCC2)sc2nc3ccc(N)cc3n12 | 0.16 | -2.6 | -1.92 | -0.52 | 0.2%
CN(C)C(=O)c1ccc(S(=O)(=O)c2ccc(NC(=O)[C@@](C)(O)C(F)(F)F)c(Cl)c2)cc1 | -0.45 | 0.49 | 0.27 | 0.59 | -3.54%
C=CCc1ccc(O)c(-c2cc(CC=C)ccc2O)c1 [magnolol] | -1.26 | 1.55 | 1.32 | -2.87 | -1.19%
CC(C)(C)Sc1c(CC(C)(C)C(=O)O)n(Cc2ccc(Cl)cc2)c2ccc(OCc3ccc4ccccc4n3)cc12 [quiflapon] | 1.81 | 0.25 | -1.43 | 1.93 | 1.66%
CC(=O)N(C)c1cccc(-c2ccnc3c(C(=O)c4cccs4)cnn23)c1 [indiplon] | 2.87 | 0.82 | 4.78 | 4.31 | 0.34%
CCCCOc1ccc(C(=O)Nc2ccc(F)cc2F)cc1 | -1.89 | 2.63 | -3.66 | -1.37 | -1.07%
CC[C@@H](C)CNCC(=O)N1CCc2sccc2[C@@H]1COc1cccc(C)c1 | 2.77 | 3.61 | 2.09 | 1.08 | -6.12%
c1nc2c(NC3CCCCC3)nc(Nc3ccc(N4CCOCC4)cc3)nc2[nH]1 [reversine] | 3.13 | 6.21 | 1.52 | -0.29 | -7.06%
OC[C@H]1O[C@H](O[C@]2(CCl)O[C@H](CCl)[C@@H](O)[C@@H]2O)[C@H](O)[C@@H](O)[C@H]1Cl [sucralose] | 0.95 | 0.58 | 0.66 | -0.54 | -0.48%
CSc1nc(-c2ccc(F)cc2)c(-c2ccnc(N[C@@H](C)c3ccccc3)c2)[nH]1 | -3.63 | -2.6 | -5.98 | -4.77 | 1.96%
CCCCCCCCCCC(C)(C)C(=O)Nc1c(OC)cc(OC)cc1OC | 0.52 | 6.1 | 5.14 | 0.51 | 0.93%
CC[C@H]1OC(=O)[C@H](C)[C@@H](O[C@H]2C[C@@](C)(OC)[C@@H](O)[C@H](C)O2)[C@H](C)[C@@H](O[C@@H]2O[C@H](C)C[C@H](N(C)C)[C@H]2O)[C@](C)(O)C[C@@H](C)CN(C)[C@H](C)[C@@H](O)[C@]1(C)O [azithromycin] | 0.31 | 1.86 | 2 | 0.56 | 0.92%
COc1ccc(C(C)(C)C)cc1CN[C@H]1C2CCN(CC2)[C@H]1C(c1ccccc1)c1ccccc1 [maropitant] | 2.55 | 0.73 | -1.99 | -1.66 | 12.5%
N#Cc1cc2c(OCC(O)CN3CCN(C(c4ccccc4)c4ccccc4)CC3)cccc2[nH]1 (stereo not given) | 0.5 | -0.23 | 0.3 | 4.21 | -2.26%

Compound | inhibition of SARS-CoV-2 cytopathic effect (1 nM) [%] | inhibition of SARS-CoV-2 cytopathic effect (8.33 nM) [%] | inhibition of SARS-CoV-2 cytopathic effect (100 nM) [%] | inhibition of SARS-CoV-2 cytopathic effect (833.33 nM) [%] | inhibition of SARS-CoV-2 cytopathic effect (10000 nM)
O=Nc1c(O)[nH]c2c(Cl)c(Cl)ccc12 | -0.18 | -0.08 | -2.11 | -0.54 | -3.64%
CC/C(=C(/CC)c1ccc(OP(=O)(O)O)cc1)c1ccc(OP(=O)(O)O)cc1 [fosfestrol] | -0.34 | 2.21 | -0.95 | 0.3 | -0.17%
Cn1c(=O)[nH]c2ncn(C)c2c1=O [paraxanthine] | 1.63 | 1.68 | 0.01 | 2.99 | -0.26%
O=S(=O)(c1cccc2cnccc12)N1CCCNCC1 [fasudil] | -2.19 | -3.05 | -2.08 | -2.42 | -5.91%
OC(CCN1CCCCC1)(c1ccccc1)c1ccccc1 [pridinol] | 3.98 | 4.59 | -0.32 | -9.56 | 0.53%
Cc1nc(C)c(Cl)c(O)c1Cl [clopidol] | -2.81 | -1.24 | 1.07 | 0.96 | 1.78%
CN1C(=O)C(N2CCCCC2)S/C1=C\C(=O)O (stereo not given) [ozolinone] | -4.09 | 0.03 | 4.18 | 0.02 | -0.02%
CCc1cc(Cl)c(OC)c(C(=O)NC[C@@H]2CCCN2CC)c1O [eticlopride] | -0.43 | -0.67 | 1.17 | 0.92 | 3.78%
C#C[C@]1(O)CC[C@H]2[C@@H]3CCC4=CC(=O)CC[C@@H]4[C@H]3CC[C@@]21CC [norgestrel] | -2 | -0.115 | 2.25 | -0.065 | 0.025%
C[C@@H](Oc1cc(-n2cnc3ccc(CN4CCN(C)CC4)cc32)sc1C(N)=O)c1ccccc1C(F)(F)F | 1.38 | 0.72 | 1.12 | -3.55 | 54.8% (active)
Cc1cc(Nc2nc(N[C@@H](C)c3ccc(F)cc3)c(C#N)cc2F)n[nH]1 | 0.59 | 0.82 | -1.14 | -3.33 | -13%
Cc1ncc(Cl)cc1NCc1ccc(C(=O)N[C@@H](CC2CCCC2)C(=O)NC2CC2)s1 | 2.43 | 0.35 | -0.53 | -0.57 | -2.59%
CCOc1cc2ncc(C#N)c(Nc3ccc(OCc4cccc(F)c4)c(Cl)c3)c2cc1NC(=O)/C=C/CN(C)C | -1.73 | -3.51 | -7.95 | -12 | -22%
O=S(=O)(O)NC1CCCCC1 [cyclamic-acid] | -3.13 | 1.15 | 1.07 | 0.19 | -3.53%
CCC(C)n1ncn(-c2ccc(N3CCN(c4ccc(OCC5COC(Cn6cncn6)(c6ccc(Cl)cc6Cl)O5)cc4)CC3)cc2)c1=O (stereo not given) [itraconazole] | 2.52 | 7.17 | 2.54 | -1.78 | -7.27%
O=C(c1cccc(Br)c1)N1CCC(N2CCCC2)CC1 | -0.38 | 1.79 | -0.46 | 2.16 | -0.32%
O=C1C(CC[S+]([O-])c2ccccc2)C(=O)N(c2ccccc2)N1c1ccccc1 (stereo not given) [sulfinpyrazone] | 1.22 | 1.51 | -0.06 | 0.46 | 0.32%
O=C1CS[C@@H](c2ccccc2Cl)c2cc(Cl)ccc2N1 (racemic) | 1.66 | -2.6 | -1.47 | 5.44 | 7.2%
CN(C)CCC(c1ccccc1)c1ccccn1 (stereo not given) [pheniramine] | -0.78 | 3.08 | 0.29 | 2.25 | -0.28%
